# Compound activity: PubChem, National Center for Advancing Translational Sciences (NCATS)
# KB-3-1 tox = qHTS assay for MDR1-selective chemotherapeutics: Primary screen using the parental adenocarcinoma cell KB-3-1 | KB-3-1 viability, CellTiter-Glo ATP luminescence, 72 h | Potency, µM (doses to about 46.1 µM), hits mostly cytotoxic | 1.4% of 400,000 active; note: % is set by controls: 0 for no effect and ±100 for the full control effect; nearly all actives have a fitted effect of over 60% in size
#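 Parental KB-3-1 adenocarcinoma cells in phenol-red-free DMEM with 10% FBS were pin-treated with compounds at several concentrations, incubated 72 h at 37 °C, and viability read by CellTiter-Glo luminescence; concentration-effect curves were fitted after normalization.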
# KB-V1 MDR tox = qHTS assay for MDR1-selective chemotherapeutics: Primary screen using the drug-selected MDR subline cells KB-V1 | Potency, µM (doses to about 46.1 µM), hits mostly cytotoxic | KB-V1 MDR cells viability, CellTiter-Glo, 72 h | 3.4% of 400,000 active; note: % is set by controls: 0 for no effect and ±100 for the full control effect; nearly all actives have a fitted effect of over 60% in size
#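 qHTS viability screen in drug-selected KB-V1 MDR cells: 72 h compound treatment at 37 degrees C, ATP luminescence end point.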
# HT1080NT lethal = qHTS for induction of synthetic lethality in tumor cells producing 2HG: qHTS for the HT-1080-NT fibrosarcoma cell line. HT-1080-NT fibrosarcoma viability, CellTiter-Glo ATP luminescence, 48 h. Potency, µM (titrated, usually from 46.1 µM), for inactives: at the highest dose activity, negative = less viability, most hits filed as cytotoxic. 1.6% of 360,000 active. AID 686970, 2013;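 note: NT is the 2HG producing partner of a matched IDH1 knockdown line; 0% = DMSO-treated cells and -100% = media-only wells without cells; nearly all actives have a fitted effect of over 55% in size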
#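 Fibrosarcoma NT cells, 750 per well in 5% FBS RPMI, were exposed to compound for 48 hours. Viability: CellTiter-Glo luminescence.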
# HT1080 IDH1KD tx = qHTS for induction of synthetic lethality in tumor cells producing 2HG: qHTS for the HT-1080-IDH1KD cell line; HT-1080 IDH1 knockdown viability, ATP luminescence, 48 h; Potency, µM (highest dose often 46.1 µM), for inactives: at the highest dose activity, negative = toxicity, most hits filed as cytotoxic; 2% of 360,000 active;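 note: 0% = DMSO wells and -100% = cell-free medium wells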
#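 After a 2 h attachment period, IDH1KD HT-1080 cells took pin-transferred compound for 48 h at 37 °C; ATP-based luminescence after 10 min room-temperature reagent incubation reported viability.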
# SW480 rereplic = A quantitative high throughput screen for small molecules that induce DNA re-replication in SW480 colon adenocarcinoma cells; SW480 DNA re-replication, Hoechst DNA content imaging, 48 h; Potency, µM (highest dose often 46.1 µM), without a hit: at the highest dose re-replication activation, hits mostly activators; 1.8% of 340,000 active; AID 624297, 2012; note: % of control where 0% means no effect; nearly all actives have a fitted effect of over 55% in size
#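 Quantitative HTS format with DMSO vehicle controls; 48 hr drug incubation at 37 C, then 40 min Hoechst staining and scanning imager measurement at 405 nm excitation.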
# MCF10A rereplic = A quantitative high throughput screen for small molecules that induce DNA re-replication in MCF 10a normal breast cells; MCF 10A DNA re-replication, Hoechst nuclear intensity, 48 h; Potency, µM (series often up to 46.1 µM), for the others: top-dose activity, positive = re-replication, hits mostly activators; 2.9% of 350,000 active; note: % of control where 0% means no effect; nearly all actives have a fitted effect of over 50% in size
# * marks the source's active call; other numbers are inactive results; i = inactive; ? = inconclusive; . = no result given. The list is not random: actives were taken first. Their share in the collection is about 8%. Calls come from the whole dose curve; as a rule, active = well fitted curve in the direction sought with a large enough effect; inconclusive = small, poorly fitted or top-dose-only effect, or another doubt; inactive = no such curve, though single readings can be large; an effect the other way counts as inactive or inconclusive. Potency is the fitted concentration of half-maximal effect.
SMILES,KB-3-1 tox,KB-V1 MDR tox,HT1080NT lethal,HT1080 IDH1KD tx,SW480 rereplic,MCF10A rereplic
COc1ccc(-n2nnnc2-c2ccccc2)cc1,6.5µM*,9.2µM*,5.6µM*,?,-5%,2%
CCOc1ccccc1NC(=O)c1ccccc1NC(=O)c1ccco1,i,i,-7%,-7%,?,29%
O=C(Nc1nnc(CC2=CCCCC2)s1)Nc1ccccc1F,i,i,-8%,33µM*,-1%,?
CC1N(C)c2cc(NC(=O)c3ccco3)ccc2C1(C)C (configuration not stated),i,i,?,?,?,?
O=c1cc(-c2ccccc2Cl)oc2cccc(O)c12,i,i,12%,13%,0%,6%
O=C(Nc1ccc(OC(F)(F)F)cc1)N1CCc2nc(NCc3cccc(Oc4ccccc4)c3)ncc2C1,?,13µM*,?,23µM*,.,.
CCn1c2ccccc2c2cc(NC(=O)COc3ccc(C)c(C)c3)ccc21,i,i,.,.,.,.
COc1ccc(NC(=O)c2cc(Br)ccc2Cl)c([N+](=O)[O-])c1,i,i,-27%,-29%,14%,?
O=C(N/N=C\c1ccc(Cl)s1)C1COc2ccccc2O1 (configuration not stated),?,?,?,?,16µM*,?
Cc1ccccc1N1CCN(C2=NC(=O)/C(=C\c3cccs3)S2)CC1,?,i,?,?,?,6.5µM*
COc1ccc(OC)c(C(=O)/C=C/c2cccnc2)c1,?,?,21µM*,?,21µM*,12µM*
O=C(Nc1ccccc1)C1=C(O)CC(c2ccco2)CC1=Nc1ccccc1 (configuration not stated),i,i,27%,17%,2%,-3%
CC(C)N(C(=O)Cn1c(-c2ccccc2Cl)nc2ccccc21)c1ccccc1,i,10µM*,-3%,0%,-80%,-23%
CCc1ccc(NS(=O)(=O)c2ccc3c(c2)oc(=O)n3C)cc1,i,i,-10%,-12%,-6%,-4%
Cc1c(C(=O)NCc2cccc(Cl)c2)sc(=O)n1Cc1cccc(F)c1,i,18µM*,?,?,.,.
COc1ccc(N/C(N)=N/c2nc(CSc3nnc(C)s3)cc(=O)[nH]2)cc1,5.2µM*,i,3.3µM*,2.6µM*,3.3µM*,?
CC1=CC(C)(C)Nc2ccc(C)cc21,i,i,4%,-2%,-4%,-3%
CNC(=S)NNC(=O)Cc1ccc(OC)c(OC)c1,i,i,6%,3%,1%,7%
Cc1cc(N2CCN(C)CC2)nc2ccc(NC(=S)N3CCN(c4ccc(F)cc4)CC3)cc12,i,i,?,?,?,?
CC(=O)c1ccc(Oc2nc(C)nc3c2oc2ccccc23)cc1,18µM*,i,.,.,.,.
CCC(C)c1ccccc1NC(=O)COC(=O)c1ccc(N2CCCC2)c([N+](=O)[O-])c1 (configuration not stated),0.0023µM*,i,1%,-2%,-4%,5%
CCNc1nc(OC)nc(Oc2ccc(=O)n(-c3ccccc3)n2)n1,i,i,6%,6%,-7%,2%
O=C(c1cccc(F)c1)N1CCCC(C(=O)N2CCN(c3ccccc3)CC2)C1 (configuration not stated),i,?,5%,13%,1%,-2%
O=C(c1cn(Cc2ccccc2)nc1-c1cccnc1)N1CCc2ccccc2C1,i,i,-1%,-1%,-22%,4%
